Measured values published in the supplement of paper PMC3334620.
Whole data set: some 33,000 sequences, median “E-score (-0.5 to 0.5)” near -0.053, cut for the highest 2% near 0.37. This is one part of a sample in which the highest values are shown more often than they occur.

biological target: Hap1 (UniProt P0CE41); experiment: PBM E-score (8-mer binding enrichment) (E-score (-0.5 to 0.5)); higher = stronger / more preferred TF binding; settings: protein concentration: 200 nM; construct: GST-DNA-binding domain
UniProt P0CE41, sequence (P0CE41 whole entry, the tested form may be a part): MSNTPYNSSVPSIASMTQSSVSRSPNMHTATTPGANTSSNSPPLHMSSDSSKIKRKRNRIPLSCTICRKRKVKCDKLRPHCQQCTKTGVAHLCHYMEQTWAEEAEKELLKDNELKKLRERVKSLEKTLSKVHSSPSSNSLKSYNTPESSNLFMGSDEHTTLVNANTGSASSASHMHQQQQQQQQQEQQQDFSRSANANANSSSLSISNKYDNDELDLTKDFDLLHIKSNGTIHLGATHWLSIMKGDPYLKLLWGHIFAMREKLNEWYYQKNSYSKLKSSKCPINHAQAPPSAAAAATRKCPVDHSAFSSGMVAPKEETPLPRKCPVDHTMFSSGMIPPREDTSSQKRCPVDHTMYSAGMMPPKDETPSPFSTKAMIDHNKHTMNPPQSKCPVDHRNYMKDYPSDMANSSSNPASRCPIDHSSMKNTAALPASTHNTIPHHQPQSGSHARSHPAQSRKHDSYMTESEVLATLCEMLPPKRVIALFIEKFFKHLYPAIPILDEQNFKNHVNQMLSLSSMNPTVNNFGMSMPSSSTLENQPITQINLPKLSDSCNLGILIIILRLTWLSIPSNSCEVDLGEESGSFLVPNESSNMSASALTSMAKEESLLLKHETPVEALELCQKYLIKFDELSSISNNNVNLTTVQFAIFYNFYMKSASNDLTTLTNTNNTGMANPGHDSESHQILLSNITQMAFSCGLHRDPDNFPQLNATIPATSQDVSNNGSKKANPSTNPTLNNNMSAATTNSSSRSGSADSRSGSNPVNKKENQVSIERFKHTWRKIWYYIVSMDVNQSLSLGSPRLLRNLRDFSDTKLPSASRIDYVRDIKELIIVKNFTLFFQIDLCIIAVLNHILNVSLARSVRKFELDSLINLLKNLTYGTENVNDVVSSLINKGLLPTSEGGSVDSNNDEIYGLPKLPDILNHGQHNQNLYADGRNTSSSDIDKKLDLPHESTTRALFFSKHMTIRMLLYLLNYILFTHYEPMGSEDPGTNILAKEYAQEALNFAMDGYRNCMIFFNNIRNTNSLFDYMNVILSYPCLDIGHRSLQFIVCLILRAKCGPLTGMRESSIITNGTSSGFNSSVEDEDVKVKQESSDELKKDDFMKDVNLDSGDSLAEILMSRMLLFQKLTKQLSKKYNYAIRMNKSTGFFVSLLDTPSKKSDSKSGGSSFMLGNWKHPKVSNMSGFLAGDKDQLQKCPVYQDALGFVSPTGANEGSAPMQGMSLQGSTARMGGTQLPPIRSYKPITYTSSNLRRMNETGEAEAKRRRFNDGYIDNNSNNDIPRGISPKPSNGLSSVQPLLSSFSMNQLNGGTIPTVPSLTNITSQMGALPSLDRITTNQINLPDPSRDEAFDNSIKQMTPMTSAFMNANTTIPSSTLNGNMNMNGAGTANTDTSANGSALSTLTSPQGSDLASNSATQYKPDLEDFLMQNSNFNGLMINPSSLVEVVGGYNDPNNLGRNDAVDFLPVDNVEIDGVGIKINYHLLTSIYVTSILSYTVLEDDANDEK
Description: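 Universal 'all 10-mer' protein binding microarrays (Agilent AMADID 015681) probed with GST-tagged S. cerevisiae TFs (full-length or DBD) made by in vitro transcription/translation (PURExpress), about 100-200 nM. Bound TF was detected with fluorescent anti-GST. Each ungapped 8-mer (which stands for itself and its reverse complement) is scored by the PBM enrichment score (E-score), a modified Wilcoxon-Mann-Whitney statistic from -0.5 to +0.5, computed with the Universal PBM Analysis Suite. Scale: above 0.35 generally sequence-specific binding.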

Sequence	PBM E-score
GGATATAA	0.382
CAGCATTC	-0.162
GTCGGCGA	0.218
ACACCGGC	0.341
ATTGCTCG	0.137
CGGAAAAG	0.343
ATACCGCA	0.284
CGATAAAA	0.382
CCCCGATA	0.44
CACATCGC	0.0343
TAGCTTAA	-0.135
ACGGTGGA	-0.062
ACGTCCTG	-0.211
TCCCCGCA	0.303
CCAGCGTC	0.0197
CACGATAA	0.087
AGCGTAGA	-0.0389
CGCAGTCA	-0.0499
AAGTTAGG	-0.0844
GCTGCTCA	-0.241
ATGTCCGC	0.374
CGGCCGAA	0.449
GCAACTTA	0.0419
CGCGACTA	0.197
CGAGGCCA	0.022

Sequence	PBM E-score
AAACGGAG	0.258
CTACCGAA	0.0576
ACCGATAC	0.371
AATCCCGT	0.372
CGCAGCAA	-0.197
AGGCCGGC	0.271
GAGGCACA	-0.112
TACCCCGA	0.398
GAGCGTGA	-0.183
ACTCCGCG	0.371
ACCGAGCG	0.384
CCCCGAAC	0.291
ATCTACGG	0.299
GGGGTATA	0.103
CAGCCTAA	-0.354
GCGCCGAA	0.359
CCGGGCCA	0.348
ACCTCCGA	0.391
TGGGATAA	-0.0448
AGCCAGGC	-0.141
CTCCGAGC	0.386
ATAACGGG	0.228
ACTACGGA	0.238
CCCTCCGA	0.253
CCACTGGG	-0.145

Sequence	PBM E-score
GTGGCGGA	0.136
CCGCCCGG	0.411
CCGGTATC	0.433
GATCAAAC	-0.0316
ACTGATAG	-0.267
ACCAAACT	-0.13
GGGTGTTA	0.0847
TAACGGAA	0.375
AGCCCGAG	0.208
CAGGTTTA	-0.0176
CCACCGGA	0.432
AGCGGAAA	0.318
CGTCCGTC	0.234
TCTCCAAA	-0.138
TCAAAAGA	-0.152
CCGGCAAC	0.373
GGCCATAC	0.17
ACGGACGA	0.359
CGCGGATA	0.309
CCCCCAAG	-0.195
AGTACTTC	0.153
AGCGGGCG	0.222
CGGACCGA	0.423
GACTCGGA	0.405
ACCCCCAG	-0.25

Sequence	PBM E-score
GACCGAAC	0.347
GCCGGACC	0.341
AAGCCGAA	0.334
CCGGATAG	0.316
GGGCCCGA	0.317
GTCCGATA	0.463
CCGATAGG	0.438
GCCTGAAC	-0.0686
GTGTCCGA	0.339
CCGTTATC	0.385
GGTTCCAA	0.14
TATCAGAA	0.0826
CTTTCGAC	-0.0279
ACGAACAT	0.0579
GACCGACC	0.266
ACCGGGGA	0.284
TAGTCCGA	0.42
ACCGCCGG	0.365
GTACCGGA	0.393
ACCCTGTA	-0.0405
CGGCTATA	0.383
AAACCCGT	0.361
GGGAGATA	0.268
CGGTTTTA	0.433
CCGCGGAG	0.352

Sequence	PBM E-score
ATGCCGGG	0.217
CTCTCGCA	-0.179
AACGCCCC	0.128
CTACGCCC	0.0263
AAAGGCGC	-0.0167
GCGAACGA	0.00245
TAGGACCA	-0.0211
CTACGATA	-0.179
CGGAAATC	0.352
CATTCAGA	-0.141
TAAAAGGA	-0.0643
ATCCGGTC	0.329
ATTCCGAG	0.397
CAACTCCA	-0.0501
GATGAGCA	-0.0729
AGACTGAT	-0.159
ACGCTCGC	-0.123
AACGGAAT	0.306
ATCGGGGG	0.349
CACGGAGA	0.365
ATCCGCAG	0.208
AGCAACTA	-0.0755
ATGAAGCG	-0.208
CAGGGGAG	-0.137
ATCTAGCG	0.00616

Sequence	PBM E-score
AGGGATGA	-0.133
CGAGTTGC	-0.053
CGGTTTAA	0.168
CGGATTTA	0.489
ACTCCCCG	0.283
ACGGGTTA	0.0135
CATCCGAG	0.265
ACTTCTAG	-0.146
CCTAGGGA	-0.112
ATCGTCCA	-0.0714
AGAGTTAA	-0.105
GATATATA	0.198
TCCGAGCA	0.402
CGGAGGAG	0.284
CACCCCGG	0.264
ACAATGAA	-0.165
CCGCCCGC	0.3
GGGTAATA	-0.00588
AAAACAAA	0.043
GTCCTACA	0.145
CCCGAAAG	0.298
CTAGCCGA	0.25
AATATCGG	0.443
CTATCGCC	0.102
ACCCCCGC	0.217

Sequence	PBM E-score
GGAGAGAC	0.101
CTGCCCGA	0.202
AACGGATA	0.398
ATCGGGTC	0.343
CATCGCCG	0.293
ACCGGCCG	0.439
AAGGCCCG	0.196
AAAGAATT	-0.0164
CAGTGTGC	-0.139
CGAGGCAC	0.0885
ATAACGCA	0.0362
CCACTCCC	0.119
ACCGGACC	0.397
GGGTCCGA	0.38
TGGACTAA	-0.117
TCGGATAA	0.374
AGTAGTGA	-0.1
CCCCGTAC	0.0387
CATCCGAA	0.368
ATCCGACC	0.307
AGTTGCGC	0.0784
ATTCGGGC	0.308
GAGCCGGA	0.379
ATACCTTA	-0.0965
ACCTCTCG	-0.0768

Sequence	PBM E-score
TCCGATCA	0.221
GCATTAGA	-0.112
AGCAGCTG	-0.167
TAGCCTAA	-0.158
CCAATCTC	0.00791
ATGGCAGA	0.089
ATCGGAAC	0.318
CTCACCTA	-0.159
ACGCCAAA	-0.08
GGAAAACA	0.139
GGGACGAA	0.0323
ATTGTCCC	0.0458
CCTGTGGA	-0.336
CATGTCCC	-0.054
GAGCGGAA	0.248
CATAACCG	0.133
AATACTTG	-0.112
AAAAGGTT	-0.211
ACACGCAG	-0.093
ACCGGAAA	0.417
AGATCCCG	0.283
GCCGATAC	0.417
CGACTTAA	-0.169
CGGTCTGA	0.205
ACTTTATG	-0.17

Sequence	PBM E-score
CCATCAAA	-0.17
ATCGGTCC	0.374
CGGGGATA	0.475
ATCCGATC	0.326
AGTCCGGC	0.389
GGCCGAGA	0.401
GCGGACAA	0.304
AGGAGGTA	-0.044
AACGTCCA	-0.0731
ACGGAATC	0.28
AGTCCGGA	0.452
CCCTCGGA	0.373
CATTACCG	0.198
ATCCGCAC	0.21
AGGCTGTG	-0.019
CCCGGATA	0.325
CATCCGGA	0.423
ACCCGGTC	0.222
AGCCAAGA	-0.26
TCGGACAA	0.394
AGGACGAC	-0.143
GCCCTTCA	-0.165
CTTAGGAC	-0.283
GCGAAAGC	0.0298
TCTCAAGA	-0.0524

Sequence	PBM E-score
GGCATACC	0.107
CCCGCACC	0.151
ACCGACGG	0.38
CTACGGAA	0.17
ATATCCGA	0.463
TAGTAGCA	-0.123
AGATACAC	-0.0669
CTCCGTAA	0.296
CCTCCGCG	0.198
CGGCCGTC	0.277
GCGGCTCA	0.073
AGGTCCGA	0.404
CGGACGAG	0.387
CTAGCGTC	-0.0893
CATTTCCC	0.162
CGGACCCC	0.233
CTTGGAGA	-0.0528
ACATTGAC	-0.114
CTCCGGCC	0.358
ATAACGGA	0.414
CTGTCCGC	0.113
AGAGATAC	-0.0992
CGGAAAAC	0.346
TGAGCCAA	-0.233
AACCGATT	0.263

Sequence	PBM E-score
CGCCCGAG	0.396
CCCCCGAA	0.312
CCGACGAG	0.259
CATGGTGA	-0.0558
GCGTCGGA	0.375
ACCCTCAG	-0.197
AGGAATTA	0.17
CCTCGGAA	0.314
CGGTTCTA	0.276
AGCATATG	-0.278
ACCTGCCG	-0.0501
CGCCTACC	-0.0452
ACCATGCG	-0.0491
ACAAGGCA	-0.133
CATGTCTC	0.131
GAGCGTTA	-0.121
GGGCCGAA	0.311
ACCCGGGC	0.368
ATACCCGG	0.38
GCCAATAA	-0.0084
ACCGAAAA	0.26
GTAACGCA	0.0607
AATTTCCA	0.0738
CTATCGAA	-0.177
AGGGATGG	0.00107

Sequence	PBM E-score
ACATCCAT	-0.093
CACCTGTA	-0.173
GTTTCCAA	-0.238
CTTCGACA	-0.309
AACTCCCG	0.333
AAGTCCGA	0.467
GTCGGGGA	0.301
CCGGAGTC	0.356
GCATCTTA	-0.0356
AAGCCTAT	-0.101
ATGCGTAA	-0.0748
TGGAATAA	-0.128
ATCGGTAA	0.31
CGGACATA	0.489
CCCAGGCG	-0.125
CGGAGCAC	0.196
AGATCGGC	0.267
AAGCCGGG	0.238
ACTTCCGG	0.382
ATCAGAGC	-0.0942
GTCCCGGA	0.343
CGGGGCAA	0.198
GATCCGGA	0.395
CAAGAGAC	-0.289
AGTCCGCA	0.293

Sequence	PBM E-score
CCCGTCCG	0.314
AATGGGCC	0.0191
GCGGAAAA	0.286
ACCCCGAG	0.348
CTACCGCA	0.108
ACTAGACC	0.0797
ACCGCAGT	0.106
GTTCCTGA	-0.242
ATCCGGTG	0.411
CGGTTAAC	0.203
AGTCCGTC	0.325
CATCTCCG	0.435
ATCGGATG	0.346
CCGGTAAG	0.391
AACCCCGC	0.371
ATTTCCGC	0.399
CTCTGGCA	-0.217
GTGTCCCA	0.0086
ACCCGATG	0.3
ACCGACCG	0.314
AAAGCCCC	0.106
ATGGGTCA	-0.27
CCGCAACG	0.216
CTGACTTC	-0.0182
CCGGACAA	0.414

Sequence	PBM E-score
ACAGCGCG	0.0018
ATCTAAAT	0.149
GGTCGGAC	0.342
CTCGGACA	0.415
CGGAGTTA	0.494
TGAAGGCA	-0.35
AATCTCCG	0.476
CTGAGTCC	-0.0126
AACAAAGT	0.00728
GTGGCCAC	0.203
CGCTGGGA	0.0217
ACGGTATC	0.113
CGGATACC	0.218
CTAACAGA	-0.101
ACGGACGG	0.244
AACCGAGG	0.148
AACGGATT	0.338
ATACTCCC	0.115
CGAGATAC	0.188
